# Assay results: PubChem BioAssay (Tox21)
# Several values for one entry are separate records, joined by “and”; a condition that tells them apart may be missing. Equal entries are not always repeated. Inconclusive results are not listed. Entries that show only a call come without a potency. Some structures have more than one record in an assay (separate samples or runs), and their calls can disagree. Activity calls are given as the source filed them. Unless noted, calls come from the whole dose curve; as a rule, active = well fitted curve in the direction sought with a large enough effect in the repeat runs; inconclusive = weak or mixed curves; inactive = no such curve, though single readings can be large; an effect the other way counts as inactive or inconclusive.
# What was measured:
# [1] = qHTS assay to identify small molecule agonists of the RXR signaling pathway - cell viability counter screen (AID 1159529); note: nearly all actives have a fitted effect of over 50% in size; note: potency is the fitted concentration of half-maximal effect
# Procedure, shortened: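 In this parallel viability measure, GeneBLAzer RXR-alpha HEK 293T cells (2% charcoal-stripped FBS) were given a 5 hr preincubation, treated with compounds 16 hr at 37 C, and read by CellTiter-Glo luminescence.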
# [2] = qHTS assay to identify small molecule antagonists of the retinoid acid receptor (RAR) signaling pathway - cell viability counter screen (AID 1159551); note: nearly all actives have a fitted effect of over 35% in size
# Procedure, shortened: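 ATP-based viability, C3RL4 cells, 6 h at 37 C with 1 uM final retinol co-added after compound; luminescence read 30 min post CellTiter-Glo, RT.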
# [3] = qHTS assay to identify small molecule antagonists of the retinoic acid receptor (RAR) signaling pathway (AID 1159552; note: nearly all actives have a fitted effect of over 50% in size; note: potency is the fitted concentration of half-maximal effect)
# Procedure, shortened: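 C3RL4 RARE-luc cells, overnight plating; retinol 1 uM final added right after compound; 6 hr 37 C; luciferase read at 30 min RT.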
# [4] = qHTS assay to identify small molecule antagonists of the estrogen related receptor (ERR) signaling pathway from Tox21 library - cell viability counter screen (AID 1224834); note: nearly all actives have a fitted effect of over 30% in size; note: potency is the fitted concentration of half-maximal effect
# Procedure, shortened: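 Compounds in DMSO were pinned onto ERR cells that had been incubated for 6 h, and the plates were held at 37 C for 17.5 h. CellTiter-Fluor reagent was then added and fluorescence was measured after 30 min.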
# [5] = target: Luciferin 4-monooxygenase (Photinus pyralis) (UniProt P08659); test: qHTS assay to identify small molecule inhibitors of firefly luciferase (AID 1224835); note: series mostly up to about 120 µM; nearly all actives have a fitted effect of over 25% in size
# Chain of Luciferin 4-monooxygenase (Photinus pyralis) (P08659 whole entry, looked up): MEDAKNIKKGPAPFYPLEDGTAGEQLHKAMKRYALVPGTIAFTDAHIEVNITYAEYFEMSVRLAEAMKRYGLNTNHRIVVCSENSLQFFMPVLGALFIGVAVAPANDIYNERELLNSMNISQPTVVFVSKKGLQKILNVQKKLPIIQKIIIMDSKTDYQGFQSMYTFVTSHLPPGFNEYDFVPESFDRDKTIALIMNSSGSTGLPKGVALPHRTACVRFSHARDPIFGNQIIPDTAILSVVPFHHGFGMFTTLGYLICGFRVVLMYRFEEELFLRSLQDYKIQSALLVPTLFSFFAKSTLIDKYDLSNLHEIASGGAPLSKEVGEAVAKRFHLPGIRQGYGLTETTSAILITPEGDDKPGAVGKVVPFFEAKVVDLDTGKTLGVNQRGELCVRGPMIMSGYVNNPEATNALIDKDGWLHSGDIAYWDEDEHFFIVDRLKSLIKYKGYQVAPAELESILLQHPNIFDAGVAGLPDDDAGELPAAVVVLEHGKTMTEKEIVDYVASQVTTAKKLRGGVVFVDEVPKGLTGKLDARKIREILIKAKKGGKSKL
# Procedure, shortened: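 Inhibition of purified Photinus luciferase is measured by luminescence. Substrate levels (D-luciferin, ATP) sit at their KM values. Each compound is tested in a concentration series.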
# [6] = qHTS assay to identify small molecule agonists of the constitutive androstane receptor (CAR) signaling pathway - cell viability counter screen (AID 1224836); note: series mostly up to about 92 µM; nearly all actives have a fitted effect of over 45% in size
# Procedure, shortened: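 Using CellTiter-Fluor, viability of HepG2 cells harbouring hCAR and CYP2B6-2.2kb was measured following 23 h incubation with a 15-concentration compound series plus PK11195 (0.75 uM final).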
# [7] = qHTS assay to identify small molecule antagonists of the constitutive androstane receptor (CAR) signaling pathway - cell viability counter screen (AID 1224837); note: nearly all actives have a fitted effect of over 45% in size; note: potency is the fitted concentration of half-maximal effect
# Procedure, shortened: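 Cells are seeded, rested 4 hr at 37 C/5% CO2, dosed with compound (15-point series) and 50 nM CITCO, incubated a further 23 hr, and then CellTiter-Fluor reagent is added before fluorescence is read. The line is HepG2 with stable hCAR and CYP2B6-2.2kb.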
# [8] = target: Nuclear receptor subfamily 1 group I member 3 (Homo sapiens) (UniProt Q14994); test: qHTS assay to identify small molecule antagonists of the constitutive androstane receptor (CAR) signaling pathway (AID 1224838);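 note: HepG2 cells stably expressing hCAR with CYP2B6 luciferase reporter stimulated by CITCO; nearly all actives have a fitted effect of over 40% in size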; note: potency is the fitted concentration of half-maximal effect
# Chain of Nuclear receptor subfamily 1 group I member 3 (Homo sapiens) (Q14994 whole entry, looked up): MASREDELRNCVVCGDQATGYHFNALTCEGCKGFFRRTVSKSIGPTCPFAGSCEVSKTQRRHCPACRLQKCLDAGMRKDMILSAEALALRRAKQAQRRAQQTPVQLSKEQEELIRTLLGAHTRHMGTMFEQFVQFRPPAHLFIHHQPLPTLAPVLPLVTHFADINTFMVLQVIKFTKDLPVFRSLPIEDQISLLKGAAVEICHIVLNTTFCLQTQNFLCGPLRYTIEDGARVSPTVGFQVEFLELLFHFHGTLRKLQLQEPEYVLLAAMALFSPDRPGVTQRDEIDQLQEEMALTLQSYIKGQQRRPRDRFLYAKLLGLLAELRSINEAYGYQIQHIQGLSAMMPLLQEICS
# Procedure, shortened: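 Luminescence from a CYP2B6-2.2kb promoter reporter in hCAR-expressing HepG2 cells reflects CAR signaling. Cells received compounds at 15 concentrations and 50 nM CITCO (final), then incubated 24 h at 37 C/5% CO2.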
# [9] = qHTS assay to identify small molecule antagonists of the estrogen related receptor signaling pathway with the pleiotropic PPARgamma coactivator (PGC) from Tox21 10K library - cell viability counter screen (AID 1224840; active = well fitted cell-killing curve with a large enough effect in the repeat runs, not every such curve was filed as active; note: nearly all actives have a fitted effect of over 40% in size)
# Procedure, shortened: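 Cell viability is measured by CellTiter-Fluor fluorescence in PGC/ERR cells that receive compounds after a 6-hour attachment period and are then incubated 17.5 hours at 37 C.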
# [10] = qHTS assay to identify small molecule antagonists of the estrogen related receptor signaling pathway with the pleiotropic PPARgamma coactivator (PGC) from Tox21 10K library (AID 1224841; call rule not given here; note: actives are mostly falling curves and most rising ones were filed inactive; nearly all actives have a fitted effect of over 50% in size; note: potency is the fitted concentration of half-maximal effect)
# Procedure, shortened: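 Cells stably carrying the PGC/ERR reporter, seeded at 2,000 per well, received pin-transferred compounds 6 h post-plating. Exposure lasted 18 h at 37 C. Signal: One-Glo luminescence.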
# [11] = qHTS assay to identify small molecule agonists of the estrogen related receptor signaling pathway with the pleiotropic PPARgamma coactivator (PGC) from Tox21 10K library (AID 1224842); note: nearly all actives have a fitted effect of over 15% in size; note: potency is the fitted concentration of half-maximal effect
# Procedure, shortened: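 Luminescence from One-Glo (30 min, room temperature) measured after PGC/ERR cells had 18 h at 37 C with pinned compound (23 nL in DMSO). Cells had been seeded at 2,000 per well and pre-incubated 6 h.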
# [12] = target: Thyrotropin receptor (Homo sapiens) (UniProt P16473); test: qHTS assay to identify small molecule agonists of the thyroid stimulating hormone receptor (TSHR) signaling pathway (AID 1224843; calls by dose curve; note: nearly all actives have a fitted effect of over 45% in size)
# Chain of Thyrotropin receptor (Homo sapiens) (P16473 whole entry, looked up): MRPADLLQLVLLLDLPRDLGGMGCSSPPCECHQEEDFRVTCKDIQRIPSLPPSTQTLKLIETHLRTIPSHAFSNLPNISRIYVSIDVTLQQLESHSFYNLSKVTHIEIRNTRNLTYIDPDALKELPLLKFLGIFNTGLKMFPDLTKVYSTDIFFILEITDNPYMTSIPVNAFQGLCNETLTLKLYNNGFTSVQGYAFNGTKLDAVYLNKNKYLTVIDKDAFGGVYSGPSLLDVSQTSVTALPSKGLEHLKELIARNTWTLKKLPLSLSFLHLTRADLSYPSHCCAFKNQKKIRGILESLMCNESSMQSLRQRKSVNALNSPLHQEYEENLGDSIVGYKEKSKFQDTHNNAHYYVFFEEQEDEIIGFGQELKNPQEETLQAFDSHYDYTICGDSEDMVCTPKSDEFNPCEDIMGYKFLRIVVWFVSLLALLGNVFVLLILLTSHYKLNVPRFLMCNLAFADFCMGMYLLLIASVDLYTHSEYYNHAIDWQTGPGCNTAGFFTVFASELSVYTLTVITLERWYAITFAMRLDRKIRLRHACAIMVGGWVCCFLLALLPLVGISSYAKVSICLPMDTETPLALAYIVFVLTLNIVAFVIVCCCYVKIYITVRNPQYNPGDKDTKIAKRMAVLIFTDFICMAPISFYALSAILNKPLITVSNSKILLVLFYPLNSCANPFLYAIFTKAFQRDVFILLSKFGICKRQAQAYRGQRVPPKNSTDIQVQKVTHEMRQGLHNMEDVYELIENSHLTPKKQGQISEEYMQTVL
# Procedure, shortened: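 A cell-based cAMP HTRF format was run in TSHR-transfected HEK293 cells, 800 per well. Treatment: 30 min, room temperature. Detection: 1 h with labelled cAMP and anti-cAMP cryptate. Concentration-response over 15 points, three replicates.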
# [13] = qHTS assay to identify small molecule agonists of the retinoic acid receptor (RAR) signaling pathway (AID 1159553); note: potency is the fitted concentration of half-maximal effect
# Procedure, shortened: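 Quantitative high-throughput format: the Tox21 10K library was tested on C3RL4 RARE-luciferase cells for 6 hr at 37 C and 5% CO2, with luminescence measured after a 30 min room-temperature reagent step.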
# [14] = qHTS assay to identify small molecule antagonists of the estrogen related receptor (ERR) signaling pathway - cell viability counter screen (AID 1224818);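 note: series mostly up to about 46 µM; viability measured after 17.5 h of compound exposure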
# Procedure, shortened: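 Quantitative high-throughput viability counter screen in ERR cells. Compounds (DMSO) incubated 17.5 h at 37 C; read-out was CellTiter-Fluor fluorescence.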
# [15] = qHTS assay to identify small molecule antagonists of the estrogen related receptor signaling pathway with the pleiotropic PPARgamma coactivator (PGC) cell viability counter screen (AID 1224822; note: series mostly up to about 46 µM)
# Procedure, shortened: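 Cytotoxicity in the PGC/ERR cell line is assessed with CellTiter-Fluor, read as fluorescence intensity 30 min after reagent addition, following 17.5 h compound treatment at 37 C.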
# [16] = target: Nuclear receptor subfamily 1 group I member 3 (Homo sapiens) (UniProt Q14994); test: qHTS assay to identify small molecule agonists of the constitutive androstane receptor (CAR) signaling pathway (AID 1224839); note: nearly all actives have a fitted effect of over 15% in size; note: potency is the fitted concentration of half-maximal effect
# Procedure, shortened: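 Double-stable HepG2 cells (hCAR, CYP2B6-2.2kb) seeded 4 h before compound addition. Exposure 24 h with 0.75 uM PK11195 final. Luciferase detected by ONE-Glo.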
# [17] = qHTS assay to identify small molecule antagonists of the estrogen related receptor (ERR) signaling pathway (AID 1224819; note: potency is the fitted concentration of half-maximal effect; nearly all actives have a fitted effect of over 50% in size)
# Procedure, shortened: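 ERR reporter cell line (NTP) plated at 2,000 cells/well, settled 6 h at 37C/5% CO2, then exposed to LOPAC compounds for 18 h at 37C. One-Glo luciferase luminescence read after 30 min at room temperature.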
# [18] = qHTS assay to identify small molecule agonists of the estrogen related receptor (ERR) signaling pathway (AID 1224820)
# Procedure, shortened: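 Luminescence readout (One-Glo, 30 min RT) from NTP-supplied ERR cell line exposed to compounds for 18 h at 37 C. Cells seeded 2,000 per well and pre-incubated 6 h before pin-tool compound transfer.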
# [19] = system: estrogen-related receptor alpha (ERRalpha) with PGC-1alpha coactivator, human; test: qHTS assay to identify small molecule antagonists of the estrogen related receptor signaling pathway with the pleiotropic PPARgamma coactivator (PGC) (AID 1224821; calls by dose curve)
# Procedure, shortened: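 PGC/ERR reporter cells; 6 h pre-incubation 37 C/5% CO2; pin-tool compound in DMSO, 18 h 37 C; One-Glo added, 30 min RT; luminescence read. qHTS antagonist mode.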
# [20] = qHTS assay to identify small molecule agonists of the estrogen related receptor signaling pathway with the pleiotropic PPARgamma coactivator (PGC) (AID 1224823)
# Procedure, shortened: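 Luminescence readout (One-Glo, 30 min RT) from PGC/ERR cell line treated 18 h at 37 C with pin-tool-delivered DMSO compound solutions; cells plated 6 h before dosing. Quantitative HTS format.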
SMILES,Potency [1],Potency [2],Potency [3],Potency [4],Potency [5],Potency [6],Potency [7],Potency [8],Potency [9],Potency [10],Potency [11],Potency [12],Potency [13],Potency [14],Potency [15],Potency [16],Potency [17],outcome [18],Potency [19],outcome [20]
CCCCOCCOCCOCCO,inactive,inactive,inactive,inactive,inactive,inactive,inactive,inactive,inactive,inactive,inactive,inactive,–,–,–,–,–,–,–,–
C=CC(C)(CCC=C(C)C)OC(C)=O (stereo unspecified),inactive,inactive,inactive,inactive,–,inactive,inactive,inactive,–,–,–,inactive,inactive,–,–,–,–,–,–,–
c1cc(-c2ccncc2)ccn1,inactive,inactive,inactive,inactive,inactive,–,inactive,inactive,inactive,–,–,inactive,inactive,–,–,–,–,–,–,–
CN(C)CCC=C1c2ccccc2CCc2ccccc21,12.3 µM (active) and 15.5 µM (active) and 13.4 µM (active),inactive,–,68.6 µM (active) and 48.6 µM (active) and inactive,–,–,–,48.6 µM (active),–,–,–,–,–,inactive,inactive,inactive,–,–,–,–
O=C(c1ccccc1)c1ccccc1O,inactive,inactive,inactive,inactive,inactive,–,inactive,inactive,inactive,inactive,inactive,inactive,inactive,–,–,–,–,–,–,–
CCCCC(CC)COCC1CO1 (stereo unspecified),inactive,inactive,inactive,inactive,–,–,inactive,inactive,–,inactive,inactive,inactive,inactive,–,–,inactive,–,–,–,–
CCOC(=O)C(C#N)=C(c1ccccc1)c1ccccc1,inactive,inactive,inactive,inactive,inactive,–,inactive,inactive,–,inactive,inactive,inactive,inactive,–,–,–,–,–,–,–
c1cc(N(CC2CO2)CC2CO2)ccc1OCC1CO1 (stereo unspecified),inactive,inactive,inactive,48.6 µM (active),–,–,54.5 µM (active),68.6 µM (active),–,inactive,9.7 µM (active),inactive,–,–,–,inactive,–,–,–,–
NC=O,inactive,inactive,inactive,inactive,–,inactive,inactive,–,inactive,inactive,inactive,–,inactive,–,–,–,–,–,–,–
Cc1cc2nc3c(=O)[nH]c(=O)nc-3n(C[C@H](O)[C@H](O)[C@H](O)CO)c2cc1C,inactive,inactive,inactive,–,inactive,–,–,inactive,–,–,–,inactive,inactive,–,–,inactive,–,–,–,–
O=P(O)(O)O,inactive,inactive,inactive,inactive,–,–,inactive,–,inactive,–,–,inactive,inactive,–,–,–,–,–,–,–
CC(C)(C)NC(=O)[C@H]1CC[C@H]2[C@@H]3CC[C@H]4NC(=O)C=C[C@]4(C)[C@H]3CC[C@]12C,inactive,inactive,inactive,inactive,–,inactive,inactive,inactive,inactive,–,–,–,inactive,–,–,inactive,–,–,–,–
O=CCc1ccccc1,inactive,inactive,inactive,inactive,–,inactive,inactive,inactive,inactive,–,–,–,inactive,–,–,–,–,–,–,–
c1ccc(Nc2ccccc2)cc1,inactive,inactive,inactive,48.5 µM (active) and inactive,–,inactive,inactive,inactive,inactive,inactive,inactive,inactive,inactive,–,–,inactive,–,–,–,–
NNc1ccc(C(=O)O)cc1,inactive,inactive,inactive,inactive,–,inactive,inactive,–,inactive,–,–,inactive,43.9 nM (active) and 24.6 µM (active),–,–,–,–,–,–,–
CCC(C)(O)CCCC(C)C (stereo unspecified),inactive,inactive,inactive,inactive,–,inactive,inactive,inactive,inactive,–,–,inactive,inactive,–,–,–,–,–,–,–
O=C(c1ccccc1)c1ccc(O)cc1O,25 µM (active) and inactive,inactive,55.5 µM (active) and inactive,69.9 µM (active) and inactive,–,–,–,inactive,inactive,–,–,inactive,inactive,–,–,61.1 µM (active),–,–,–,–
CCCCCCCCCCCO,inactive,inactive,inactive,inactive,–,–,inactive,inactive,–,inactive,inactive,inactive,inactive,–,–,inactive,–,–,–,–
Nc1ncn([C@@H]2O[C@H](CO)[C@@H](O)[C@H]2O)c(=O)n1,inactive,inactive,27.3 µM (active) and 29.8 µM (active),2.17 µM (active) and 3.76 µM (active),inactive,–,4.86 µM (active),inactive,–,2.73 µM (active) and 7.5 µM (active),inactive,inactive,–,–,–,–,0.619 µM (active),inactive,3.1 µM (active),inactive
O=C=Nc1ccc(Cc2ccc(N=C=O)cc2)cc1,inactive,inactive,inactive,inactive,–,–,inactive,–,inactive,inactive,inactive,inactive,inactive,–,–,–,–,–,–,–
C/C=C/C(=O)O,inactive,inactive,inactive,inactive,–,inactive,inactive,–,inactive,inactive,inactive,inactive,inactive,–,–,–,–,–,–,–
CCC(C)c1ccccc1O (stereo unspecified),inactive,inactive,inactive,inactive,–,inactive,inactive,inactive,–,inactive,inactive,inactive,inactive,–,–,inactive,–,–,–,–
